Experimental data from PubChem BioAssay (NCATS).
Records with an inconclusive call do not appear. Calls of active or inactive are those of the source. Unless noted, the call rests on the fitted dose curve; in most records, active means well fitted curve in the direction sought with a large enough effect; inconclusive means small, poorly fitted or top-dose-only effect, or another doubt; inactive means no such curve, though single readings can be large; an effect the other way counts as inactive or inconclusive.

Columns and labels:
[1] = NCATS anti-infectives library activity on HEK293 viability as a counter-qHTS vs the C. elegans viability qHTS (AID 1745854); further: on the % scale 0 is the no-effect control and ±100 the full control effect
Method in brief: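 HEK293 cells, 1500 per well, exposed 24 hr at 37C in 5% CO2 to compounds in a 1:5 titration, up to 41.7 uM final. Viability read as CellTiter-Glo luminescence after 10 min at room temperature.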

[2] = Counterscreen for APE1 Inhibitors: Fluorescent Dye Displacement Validation Assay (AID 1707);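 further: plate controls were ThO with dsDNA and no compound for no effect and ThO without dsDNA for full effect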
Method in brief: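 Thiazole Orange (250 nM) bound to 50 nM TAMRA-labelled dsDNA with tetrahydrofuran abasic site; displacement by DNA-binding compounds lowers fluorescence. Buffer 50 mM Tris-HCl pH 7.5, 50 mM NaCl, 2 mM MgCl2, 0.01% Tween-20; endpoint read at 480/540 nm.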

[3] = molecular target: Endonuclease 4 (Escherichia coli (strain K12)) (UniProt P0A6C1); test: Counterscreen for APE1 Inhibitors: qHTS Validation Assay for Inhibitors of Endonuclease IV (AID 1708); further: on the % scale 0 is the no-effect control and ±100 the full control effect
Method in brief: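 Enzymatic AP-site incision assay using a double-stranded THF substrate labelled with TAMRA and BHQ-2; released fluorescence signals activity. Enzyme 2 nM, substrate 50 nM, 15 min compound preincubation.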

[4] = qHTS for differential inhibitors of proliferation of Plasmodium falciparum line 7G8 (AID 1815);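 further: potency means the concentration at half of the fitted maximal effect; parasite growth measured after three days of incubation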
[5] = qHTS for differential inhibitors of proliferation of Plasmodium falciparum line GB4 (AID 1816); details: Potency: Plasmodium falciparum GB4 proliferation inhibition;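 further: parasite growth measured after 72 h incubation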; further: potency means the concentration at half of the fitted maximal effect;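 on activity change, negative = inhibition: 0% = vehicle DMSO and -100% = reference inhibitor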
[6] = qHTS for differential inhibitors of proliferation of Plasmodium falciparum line 3D7 (AID 1876); further: potency means the concentration at half of the fitted maximal effect
[7] = qHTS for differential inhibitors of proliferation of Plasmodium falciparum line D10 (AID 1877);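 further: parasites grown with compound for 72 h before DNA staining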; further: potency means the concentration at half of the fitted maximal effect;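 on activity change, negative = inhibition: plate controls were vehicle wells for no effect and reference inhibitor wells for full effect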
[8] = qHTS for differential inhibitors of proliferation of Plasmodium falciparum line Dd2 (AID 1882); details: Potency: Plasmodium falciparum Dd2 proliferation inhibition; further: nearly all actives have a fitted effect of over 65% in size; further: potency means the concentration at half of the fitted maximal effect;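 on activity change, negative = inhibition: compound exposure of 72 h on infected erythrocytes; plate controls were DMSO vehicle for no effect and 0.29 µM artemisinin for full effect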
Method in brief: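 SYBR Green I DNA fluorescence read-out, ex 485/em 535 nm. Signals were normalized to 0.29 uM artemisinin and DMSO wells, then corrected using vehicle-only plates flanking each stack. Parasite growth ran 72 h in erythrocytes before lysis.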

[9] = qHTS for differential inhibitors of proliferation of Plasmodium falciparum line W2 (AID 1883); details: Potency: Plasmodium falciparum W2 proliferation inhibition;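 further: parasites grown with compound for 72 h before lysis and staining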; further: potency means the concentration at half of the fitted maximal effect;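 on activity change, negative = inhibition: 0% = vehicle wells and -100% = control inhibitor wells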
[10] = qHTS for differential inhibitors of proliferation of Plasmodium falciparum line HB3 (AID 1886); details: Potency: Plasmodium falciparum HB3 proliferation inhibition;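 further: potency means the concentration at half of the fitted maximal effect; parasites grown with compound for 72 h before SYBR Green readout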
[11] = Validation screen for inhibitors of Lassa infection (AID 463096; calls by dose curve; further: potency means the concentration at half of the fitted maximal effect)
[12] = Validation screen for small molecules that induce DNA re-replication in MCF 10A normal breast cells (AID 463097); further: potency means the concentration at half of the fitted maximal effect; nearly all actives have a fitted effect of over 60% in size
Method in brief: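 Following 48 hr compound incubation (37 C, 5% CO2), MCF 10A cells receive Hoechst for 40 min at 37 C. Nuclei are then scanned (excitation 405 nm, emission 500-530 nm) for total fluorescence intensity.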

[13] = Quantitative high throughput screen for delayed death inhibitors of the malarial parasite plastid, 96 hour incubation (AID 488745); further: nearly all actives have a fitted effect of over 70% in size; further: potency means the concentration at half of the fitted maximal effect
Method in brief: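 P. falciparum carrying an integrated firefly luciferase reporter, grown in erythrocytes (2% hematocrit, 0.1% parasitemia final) in RPMI 1640/0.5% Albumax, was exposed to compound for 96 h (two generations) at 37 C, 5% CO2. Luminescence decrease indicated growth inhibition.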

[14] = Quantitative high throughput screen for delayed death inhibitors of the malarial parasite plastid, 48 hour incubation (AID 488752); further: nearly all actives have a fitted effect of over 65% in size; further: potency means the concentration at half of the fitted maximal effect
Method in brief: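 Erythrocytes infected with P. falciparum carrying an integrated firefly luciferase reporter (2% hematocrit, 0.1% parasitemia final) were exposed to compounds in RPMI 1640/0.5% Albumax for 48 h at 37 C, 5% CO2. Growth inhibition was scored as reduced luminescence.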

[15] = molecular target: Thyrotropin-releasing hormone receptor (Homo sapiens) (UniProt P34981); test: qHTS for Small Molecule Agonists and Allosteric Enhancers of Human TRH Receptor: Validation Screen for Agonists (AID 493127;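 active means calcium activation more than 3 SD above the typical response in the agonist read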;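 further: intracellular calcium rise by fluo-8 fluorescence before TRH EC20 addition; 0% is about no effect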); details: TRH receptor agonist cell assay; at 2 µM; stronger effect = higher value
Chain of Thyrotropin-releasing hormone receptor (Homo sapiens) (P34981 whole entry, looked up): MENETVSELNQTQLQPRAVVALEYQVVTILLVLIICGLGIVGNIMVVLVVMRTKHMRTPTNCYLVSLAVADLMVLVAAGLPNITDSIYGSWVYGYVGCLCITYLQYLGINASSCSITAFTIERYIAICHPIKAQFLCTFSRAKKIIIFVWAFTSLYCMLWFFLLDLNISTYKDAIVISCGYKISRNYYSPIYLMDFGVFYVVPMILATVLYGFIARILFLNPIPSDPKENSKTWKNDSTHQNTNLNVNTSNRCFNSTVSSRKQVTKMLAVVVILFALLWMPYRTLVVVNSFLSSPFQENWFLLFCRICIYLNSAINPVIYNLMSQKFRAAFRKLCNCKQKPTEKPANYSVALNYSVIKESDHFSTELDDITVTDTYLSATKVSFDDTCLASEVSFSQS
Method in brief: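 TRHR-expressing cells were plated overnight in serum-containing medium, then loaded with fluo-8 calcium dye at room temperature for 30 min–1.5 h. After a 10 s baseline, compound was pin-transferred and calcium fluorescence (ex 480/em 530) read kinetically for agonist response.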

[16] = molecular target: Galactokinase (Homo sapiens) (UniProt P51570); test: qHTS Validation Assay for Inhibitors of Human Galactokinase (GALK) (AID 493189); further: 0% is about no effect
Chain of Galactokinase (Homo sapiens) (P51570 whole entry, looked up): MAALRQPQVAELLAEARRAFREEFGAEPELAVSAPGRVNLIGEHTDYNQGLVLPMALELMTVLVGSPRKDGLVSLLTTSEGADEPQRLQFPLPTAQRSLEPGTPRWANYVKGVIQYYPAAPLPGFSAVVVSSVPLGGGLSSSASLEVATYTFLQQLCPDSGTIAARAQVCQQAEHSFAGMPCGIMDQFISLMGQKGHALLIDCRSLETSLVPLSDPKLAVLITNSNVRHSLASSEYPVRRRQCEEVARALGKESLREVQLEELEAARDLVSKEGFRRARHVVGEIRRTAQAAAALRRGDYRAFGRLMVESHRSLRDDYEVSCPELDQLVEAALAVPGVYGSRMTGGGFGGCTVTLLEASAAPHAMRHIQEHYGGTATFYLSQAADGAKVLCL
Method in brief: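 Enzyme activity is inferred from ATP consumption: human GALK phosphorylates galactose (100 uM) using 35 uM ATP for 1 h at room temperature, and luciferase-based Kinase-Glo Plus reports unconsumed ATP.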

[17] = molecular target: Catechol O-methyltransferase (Homo sapiens) (UniProt P21964); test: Confirmatory Screen for Target Class Profiling of Small Molecule Inhibitors of Methyltransferases (AID 1745852); details: MTase-Glo luminescence, SAH detection, recombinant enzyme; measured here: COMT max response; stronger effect = lower value
Chain of Catechol O-methyltransferase (Homo sapiens) (P21964 whole entry, looked up): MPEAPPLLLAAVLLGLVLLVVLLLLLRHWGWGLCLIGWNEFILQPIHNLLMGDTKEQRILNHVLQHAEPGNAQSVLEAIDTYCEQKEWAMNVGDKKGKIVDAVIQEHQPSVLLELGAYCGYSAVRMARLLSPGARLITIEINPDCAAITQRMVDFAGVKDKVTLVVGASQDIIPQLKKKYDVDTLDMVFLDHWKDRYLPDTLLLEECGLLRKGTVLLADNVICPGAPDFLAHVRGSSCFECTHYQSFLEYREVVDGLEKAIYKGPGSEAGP

[18] = molecular target: Guanidinoacetate N-methyltransferase (Homo sapiens) (UniProt Q14353); test: as above; details: MTase-Glo luminescence, SAH detection, recombinant enzyme; activity change, negative = inhibition: at 85.7 µM (top of the series) unless noted
[19] = molecular target: Nicotinamide N-methyltransferase (Homo sapiens) (UniProt P40261); test: as above; details: MTase-Glo luminescence, SAH detection, recombinant enzyme; measured here: NNMT max response; stronger effect = lower value
Chain of Nicotinamide N-methyltransferase (Homo sapiens) (P40261 whole entry, looked up): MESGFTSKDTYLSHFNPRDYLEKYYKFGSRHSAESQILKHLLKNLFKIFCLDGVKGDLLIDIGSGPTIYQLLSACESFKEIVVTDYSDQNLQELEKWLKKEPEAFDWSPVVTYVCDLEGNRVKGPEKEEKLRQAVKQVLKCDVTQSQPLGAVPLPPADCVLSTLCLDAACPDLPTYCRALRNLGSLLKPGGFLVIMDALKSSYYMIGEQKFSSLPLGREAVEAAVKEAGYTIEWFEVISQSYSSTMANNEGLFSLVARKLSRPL

[20] = molecular target: Phenylethanolamine N-methyltransferase (Homo sapiens) (UniProt P11086); test: as above; details: MTase-Glo luminescence, SAH detection, recombinant enzyme; measured here: PNMT max response; stronger effect = lower value
Chain of Phenylethanolamine N-methyltransferase (Homo sapiens) (P11086 whole entry, looked up): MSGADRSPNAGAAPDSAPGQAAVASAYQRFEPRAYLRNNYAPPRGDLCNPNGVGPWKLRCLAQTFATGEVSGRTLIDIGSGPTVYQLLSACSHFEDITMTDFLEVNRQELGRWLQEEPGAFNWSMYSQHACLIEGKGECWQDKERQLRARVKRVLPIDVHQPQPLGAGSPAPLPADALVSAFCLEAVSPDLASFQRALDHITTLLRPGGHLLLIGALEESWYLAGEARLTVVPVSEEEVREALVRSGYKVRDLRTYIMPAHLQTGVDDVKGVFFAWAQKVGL

[21] = molecular target: DNA repair nuclease/redox regulator APEX1 (Homo sapiens) (UniProt P27695); test: qHTS Validation Assay for Inhibitors of the Human Apurinic/apyrimidinic Endonuclease 1 (APE1) (AID 1705;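 further: TAMRA fluorescence gain over two minutes as APE1 cuts a quenched THF abasic duplex; on the % scale 0 is the no-effect control and ±100 the full control effect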)
Chain of DNA repair nuclease/redox regulator APEX1 (Homo sapiens) (P27695 whole entry, looked up): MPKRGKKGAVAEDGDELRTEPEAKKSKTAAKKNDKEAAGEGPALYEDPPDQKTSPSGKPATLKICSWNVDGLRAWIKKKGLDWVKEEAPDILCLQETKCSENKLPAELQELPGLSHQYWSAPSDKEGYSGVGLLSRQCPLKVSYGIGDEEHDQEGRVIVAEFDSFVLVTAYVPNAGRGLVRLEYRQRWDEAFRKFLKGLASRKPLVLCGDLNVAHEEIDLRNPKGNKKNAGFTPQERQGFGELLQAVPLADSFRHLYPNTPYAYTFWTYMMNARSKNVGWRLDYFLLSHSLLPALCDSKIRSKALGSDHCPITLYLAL
Method in brief: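 Substrate: 50 nM final fluorophore/quencher THF-abasic duplex. Enzyme preincubated with compounds 15 min, RT. Progress derived from fluorescence difference, third minus first kinetic read.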

[22] = qHTS Assay for Modulators of Human Peripheral Myelin Protein 22 (PMP22) Expression/Activity (AID 1967; active means well fitted curve in the direction sought with a large enough effect in the signal ratio; the % refers to the signal ratio;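 further: 0% = untreated cells and 100% end not stated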)
Method in brief: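 Engineered MSC80 cells, Pmp22-promoter green and EF-alpha red luciferase reporters; 24h compound treatment at 37 °C. Concentration-response fits on green, red and ratio signals, each overlap-corrected, with %Activity normalized to untreated wells.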

[23] = molecular target: Ferritin light chain (Equus caballus) (UniProt P02791); test: qHTS Validation Assay for Identification of Novel General Anesthetics (AID 2323); further: on the % scale 0 is the no-effect control and ±100 the full control effect
Chain of Ferritin light chain (Equus caballus) (P02791 2-175 limits assumed): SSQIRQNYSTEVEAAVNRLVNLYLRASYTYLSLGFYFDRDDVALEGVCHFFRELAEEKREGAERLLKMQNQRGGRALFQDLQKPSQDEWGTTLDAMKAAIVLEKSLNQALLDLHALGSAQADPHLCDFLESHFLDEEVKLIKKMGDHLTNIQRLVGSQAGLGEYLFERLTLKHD
Method in brief: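 Normalized fluorescence response, scaled between free 1-AMA and 1-AMA/apoferritin complex, fitted to a four-parameter Hill equation for concentration-effect values. Binding mix: 10 uM horse-spleen apoferritin, 50% saturated 1-AMA in PBS; read 380/535 nm after 10 min.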

[24] = molecular target: Transient receptor potential cation channel subfamily V member 1 (Homo sapiens) (UniProt Q8NER1); test: HTS Assay for Compounds that Act as Enhancers of the Vanilloid Receptor 1 (AID 488979); further: 0% is about no effect
Chain of Transient receptor potential cation channel subfamily V member 1 (Homo sapiens) (Q8NER1 whole entry, looked up): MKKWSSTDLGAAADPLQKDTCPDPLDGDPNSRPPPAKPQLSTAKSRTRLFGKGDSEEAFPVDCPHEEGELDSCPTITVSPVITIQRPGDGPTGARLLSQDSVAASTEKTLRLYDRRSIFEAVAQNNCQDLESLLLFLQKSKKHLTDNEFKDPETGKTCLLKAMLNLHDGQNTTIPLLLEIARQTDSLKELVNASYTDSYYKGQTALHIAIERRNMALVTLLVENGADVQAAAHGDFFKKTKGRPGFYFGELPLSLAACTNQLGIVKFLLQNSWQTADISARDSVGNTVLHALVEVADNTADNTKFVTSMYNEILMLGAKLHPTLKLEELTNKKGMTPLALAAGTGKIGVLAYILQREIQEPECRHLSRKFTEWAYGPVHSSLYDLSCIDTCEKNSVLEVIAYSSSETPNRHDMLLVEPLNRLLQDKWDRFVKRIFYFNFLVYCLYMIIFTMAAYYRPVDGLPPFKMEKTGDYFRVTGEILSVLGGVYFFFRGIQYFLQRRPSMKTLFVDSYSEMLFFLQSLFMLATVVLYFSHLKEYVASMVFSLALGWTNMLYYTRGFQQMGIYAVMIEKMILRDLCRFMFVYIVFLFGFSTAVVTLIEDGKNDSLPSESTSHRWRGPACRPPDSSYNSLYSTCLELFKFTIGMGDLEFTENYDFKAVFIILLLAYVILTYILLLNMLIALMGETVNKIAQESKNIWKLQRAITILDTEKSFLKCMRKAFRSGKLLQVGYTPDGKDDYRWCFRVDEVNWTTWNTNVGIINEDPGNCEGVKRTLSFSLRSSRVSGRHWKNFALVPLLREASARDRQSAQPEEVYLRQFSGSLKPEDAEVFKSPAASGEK
Method in brief: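 Calcium influx kinetics via Fluo-8 (480/520 nm) in TRPV1-expressing cells, 2000/well cultured overnight at 35.5C. Compound-alone read 3 min (agonist phase), followed by EC20 capsaicin challenge for 2 min (enhancer phase).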

[25] = molecular target: Voltage-gated inwardly rectifying potassium channel KCNH2 (Homo sapiens) (UniProt Q12809); test: qHTS Assay for Small Molecule Inhibitors of the Human hERG Channel Activity (AID 588834);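 further: top concentration of the series differs between compounds; on the % scale 0 is the no-effect control and ±100 the full control effect; lower thallium flux fluorescence means stronger hERG block; nearly all actives have a fitted effect of over 50% in size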
Chain of Voltage-gated inwardly rectifying potassium channel KCNH2 (Homo sapiens) (Q12809 whole entry, looked up): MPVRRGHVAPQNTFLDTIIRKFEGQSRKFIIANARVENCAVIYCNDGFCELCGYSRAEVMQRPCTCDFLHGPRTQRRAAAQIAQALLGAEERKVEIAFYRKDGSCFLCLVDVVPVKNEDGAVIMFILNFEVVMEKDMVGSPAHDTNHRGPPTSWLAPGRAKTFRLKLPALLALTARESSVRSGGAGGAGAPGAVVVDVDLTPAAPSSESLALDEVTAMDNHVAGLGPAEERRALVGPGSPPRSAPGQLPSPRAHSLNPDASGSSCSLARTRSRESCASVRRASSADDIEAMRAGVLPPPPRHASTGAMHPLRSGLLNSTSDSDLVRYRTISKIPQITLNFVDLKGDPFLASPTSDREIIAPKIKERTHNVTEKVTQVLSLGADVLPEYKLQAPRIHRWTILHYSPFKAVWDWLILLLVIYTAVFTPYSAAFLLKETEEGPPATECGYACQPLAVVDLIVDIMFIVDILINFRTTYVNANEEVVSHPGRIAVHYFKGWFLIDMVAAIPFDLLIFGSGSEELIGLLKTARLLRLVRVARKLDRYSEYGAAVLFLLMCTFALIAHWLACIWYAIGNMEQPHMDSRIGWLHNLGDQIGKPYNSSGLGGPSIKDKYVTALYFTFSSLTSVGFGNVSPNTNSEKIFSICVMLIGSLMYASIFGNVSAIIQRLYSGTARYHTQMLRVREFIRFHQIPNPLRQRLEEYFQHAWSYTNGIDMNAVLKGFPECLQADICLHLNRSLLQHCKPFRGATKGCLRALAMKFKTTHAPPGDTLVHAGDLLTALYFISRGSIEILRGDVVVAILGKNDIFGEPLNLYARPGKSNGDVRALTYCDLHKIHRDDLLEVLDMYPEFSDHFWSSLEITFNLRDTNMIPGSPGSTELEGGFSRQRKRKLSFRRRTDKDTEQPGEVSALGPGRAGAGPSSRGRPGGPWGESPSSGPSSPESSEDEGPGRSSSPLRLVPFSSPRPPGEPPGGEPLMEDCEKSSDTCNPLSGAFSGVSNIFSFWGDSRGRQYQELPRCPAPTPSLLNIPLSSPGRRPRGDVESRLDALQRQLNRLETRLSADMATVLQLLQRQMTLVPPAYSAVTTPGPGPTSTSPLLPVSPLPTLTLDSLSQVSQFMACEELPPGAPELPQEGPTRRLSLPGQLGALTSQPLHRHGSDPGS
Method in brief: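 Blockade is seen as reduced FluxOR thallium-flux fluorescence in U2OS cells expressing hERG from a BacMam construct, in Opti-MEM with 2% FCS. Concentration-response data fitted to the Hill equation for AC50.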

[26] = molecular target: Nuclear receptor subfamily 1 group I member 3 (Homo sapiens) (UniProt Q14994); test: Primary qHTS for antagonist of constitutive androstane receptor (CAR) against the NCATS DSHEA and TCM libraries (AID 1794836);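 further: HepG2 cells stably expressing hCAR with CYP2B6 luciferase reporter stimulated by CITCO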
Chain of Nuclear receptor subfamily 1 group I member 3 (Homo sapiens) (Q14994 whole entry, looked up): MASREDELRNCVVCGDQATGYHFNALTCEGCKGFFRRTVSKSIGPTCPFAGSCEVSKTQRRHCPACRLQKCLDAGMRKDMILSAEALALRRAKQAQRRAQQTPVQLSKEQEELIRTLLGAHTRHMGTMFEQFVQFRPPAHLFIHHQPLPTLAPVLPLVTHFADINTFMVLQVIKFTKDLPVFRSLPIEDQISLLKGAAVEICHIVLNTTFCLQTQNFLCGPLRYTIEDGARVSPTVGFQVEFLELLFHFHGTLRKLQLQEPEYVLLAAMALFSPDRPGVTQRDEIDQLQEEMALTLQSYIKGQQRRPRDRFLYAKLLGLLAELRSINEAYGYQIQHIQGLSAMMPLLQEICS
Method in brief: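 Antagonist mode: CAR reporter luminescence (ONE-Glo) in HepG2-CYP2B6-hCAR cells stimulated with 48 uM CITCO (final) over 24 h at 37 C, compounds titrated; viability read first by CellTiter-Fluor fluorescence.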

[27] = KB-8-5-11 P-gp reporter qHTS against the NCATS DSHEA and TCM libraries (AID 1919977); further: 0% is about no effect
Method in brief: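 Viability of drug-resistant KB-8-5-11 cells is measured by CellTiter-Glo luminescence following roughly 72 h treatment at 37C. Substances were titrated, with bortezomib as intraplate control.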

For `O=c1ccc2ccc3occc3c2o1`, the Potency [1] was “inactive”.
In the case of `C/C=C(/C)C(=O)O[C@H]1C(C)=C2C([C@@H]1OC(=O)CCCCCCC)[C@@](C)(OC(C)=O)C[C@@H](OC(=O)CCC)[C@@]1(O)[C@H]2OC(=O)[C@@]1(C)O` (stereo partly drawn), the outcome [2] is reported as “inactive”, the Potency [3] is reported as “inactive” and the Potency [4] is reported as 4.47 µM (active). The Potency [5] was 3.16 µM (active), the Potency [6] was 4.47 µM (active) and the Potency [7] was 10 µM (active). The Potency [8] was 8.91 µM (active), the Potency [9] was 3.55 µM (active) and the Potency [10] was 10 µM (active). The Potency [11] was 3.16 µM (active), the Potency [12] was 6.31 µM (active) and the Potency [13] was 4.15 µM (active). The Potency [14] was 2.94 µM (active), the activation [15] was 37.9% (active) and the outcome [16] was “inactive”.
For `CNC1CCc2ccccc21` (stereo not drawn), the activity [17] was -8.85%, the activity change, negative = inhibition [18] was 9.32% [at 114 µM] and the activity [19] was -95.4%. The activity [20] was -50.7%.
For `C[C@]12C=CC(=O)C=C1CCC1C2=CC[C@]2(C)[C@@H](C(=O)CN3CCN(c4cc(N5CCCC5)nc(N5CCCC5)n4)CC3)CC[C@@H]12` (stereo partly drawn), the outcome [2] was “inactive”, the Potency [4] was 1.12 µM (active) and the Potency [5] was 1.26 µM (active). For the same compound, the Potency [6] was 0.794 µM (active), the Potency [7] was 1.58 µM (active) and the Potency [8] was 10 µM (active). For the same compound, the Potency [9] was 0.794 µM (active) and the Potency [10] was 1.41 µM (active).
For `CN(CCc1ccccn1)C[C@H]1CN2CC[C@H]1C[C@@H]2CNC(=O)Nc1ccsc1`, the activity [17] was -2.73%, the activity change, negative = inhibition [18] was 6.86% and the activity [19] was 0.703%. The activity [20] was -0.547%.
`C=C[C@H]1CN2CC[C@H]1C[C@@H]2CNC(=O)Nc1ccc(Br)cc1` gave an activity [17] of 4.06%, an activity change, negative = inhibition [18] of -0.845% and an activity [19] of -5.4%. The activity [20] was 4.01%.
For `CN(C)C/C=C/C(=O)Nc1cccc(C(OCCN2CCCCC2)c2cc3nccc(C(=O)O)c3s2)c1` (stereo not drawn), the Potency [1] was “inactive”.
For `O=C(Nc1ccccc1F)N[C@@H]1N=C(c2ccccc2)c2ccccc2NC1=O`, the Potency [1] was “inactive”.
With `C[C@@H]1O[C@@H](O[C@H]2C[C@@H](O)[C@]3(CO)[C@H]4[C@H](O)C[C@]5(C)[C@@H]([C@@H]6COC(=O)C6)CC[C@]5(O)[C@@H]4CC[C@]3(O)C2)[C@H](O)[C@H](O)[C@H]1O` the Potency [21] was “inactive”, the outcome [2] was “inactive” and the Potency [3] was “inactive”. The Potency [5] was “inactive”, the Potency [6] was “inactive” and the Potency [7] was “inactive”. For the same compound, the Potency [8] was “inactive”, the Potency [9] was “inactive” and the outcome [22] was “inactive”. For the same compound, the Potency [23] was “inactive”, the Potency [11] was 1.58 µM (active) and the Potency [13] was “inactive”. For the same compound, the Potency [14] was “inactive”, the outcome [24] was “inactive” and the activation [15] was 1.38% (inactive). The outcome [16] was “inactive” and the Potency [25] was “inactive”.
With `Nc1cccc(C(OCCN2CCCCC2)c2cc3nccc(C(=O)O)c3s2)c1` (stereo not drawn) the Potency [1] was “inactive”.
For `O=C(O)[C@H]1O[C@@H](Oc2c(-c3ccc(O)c(O)c3)oc3cc(O)cc(O)c3c2=O)[C@H](O)[C@@H](O)[C@@H]1O`, the Potency [26] was “inactive” and the Potency [27] was “inactive”.
